From PubChem BioAssay (NCATS)
“And” between values parts separate entries of the source, which are not always exact repeats. Equal entries are not always repeated. Inconclusive results are not listed. Some structures have more than one record in an assay (separate samples or runs), and their calls can disagree. The source made the active and inactive calls. Unless noted, calls come from the whole dose curve; as a rule, active = well fitted curve in either direction with a large enough effect (not every such curve was filed as active); inconclusive = small, poorly fitted or top-dose-only effect, or another doubt; inactive = flat fitted curve, though single readings scatter.

Columns and labels:
[1] = AP1 Signaling Pathway (AID 357);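 note: ME-180 reporter cells stimulated with EGF at its EC50 level; % is set by controls: 0 for no effect and ±100 for the full control effect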
Procedure, shortened: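 Beta-lactamase reporter under AP-1 response element, ME-180 background. Stimulus: EC50 EGF. Compound exposure 5 h, 37 °C. Detection: CCF4, 2.5 h RT, 460/530 nm. Values: AC50 from titration.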

[2] = target: Cytochrome P450 1A2 (Homo sapiens) (UniProt P05177); assay: p450-cyp1a2 (AID 410; calls by dose curve; note: potency is the fitted concentration of half-maximal effect;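 for activity change, negative = inhibition: -100% = full effect of reference inhibitor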)
Procedure, shortened: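 Luminescent demethylation readout: Luciferin-ME (100uM, equal to Km) turned over by 20nM CYP1A2 for 60 min at room temperature after NADPH regeneration addition, following 10 min compound preincubation. Normalization used 57 uM furafylline as full inhibition.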

[3] = NFAT Signaling Pathway (AID 444); conditions: Jurkat NFAT-bla M1, carbachol, beta-lactamase ratio, 5 h; at 17.2 µM (top of the series);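 note: carbachol stimulus at about its EC50 of 1 µM final; % is set by controls: 0 for no effect and ±100 for the full control effect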
Procedure, shortened: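 Read-out: CCF4 FRET ratio (460 nm/530 nm) after 1 h RT dye loading, used for %activity and AC50 from titration series. Cells: Jurkat NFAT-β-lactamase/M1 line, treated with compound plus 1 uM carbachol for 5 h, 37 °C.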

[4] = Stat Signaling Pathway (AID 446);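 note: ME-180 cervical cancer cells given 40 pM IL-6 alongside compound; SIE-controlled beta-lactamase reporter measured as 460/530 nm FRET emission ratio; % is set by controls: 0 for no effect and ±100 for the full control effect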
Procedure, shortened: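 Overnight-plated ME-180 cells bearing a STAT Inducible Element beta-lactamase reporter; 5 h co-exposure to compound and 40 pM IL-6; values normalized to 300 pM IL-6 and 125 nM JAK inhibitor controls.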

[5] = target: Glucocorticoid receptor (Homo sapiens) (UniProt P04150); assay: GR-GFP Redistribution (AID 450;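 active = compounds whose dose series gives a full or clear partial fitted curve of increased nuclear translocation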; note: potency is the fitted concentration of half-maximal effect); conditions: U2OS GR-GFP nuclear translocation, laser cytometry, 2 h
[6] = target: Glucocorticoid receptor (Homo sapiens) (UniProt P04150); assay: GR-EFC Redistribution (AID 451; calls by dose curve; note: potency is the fitted concentration of half-maximal effect); conditions: CHO-K1 GR-EFC translocation, beta-gal luminescence, 2 h
Procedure, shortened: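 Translocation of GR-ED fusion to nuclear EA restores b-gal, read by luminescence after 1 h room-temperature detection. Engineered CHO-K1 biosensor cells, 1,000/well, exposed 2 h at 37 C to titrations up to 46 uM final.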

[7] = target: Mitogen-activated protein kinase 10 (Mus musculus) (UniProt Q61831); assay: JNK3 AlphaScreen Assay (AID 530);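 note: kinase came from lysate of stimulated human HepG2 cells; signal reports phosphorylation of biotinylated GST-cJun 1-79 at Ser73 with 10 µM ATP; % is set by controls: 0 for no effect and ±100 for the full control effect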
Procedure, shortened: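 qHTS titrations with 15 min compound pre-incubation before adding ATP (10 uM final). Read-out: AlphaScreen of Ser73-phosphorylated biotin-GST-cJun using HepG2 lysate JNK3 activated by IL-1β and TNFα.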

[8] = target: 3',5'-cyclic-AMP phosphodiesterase 4B (Homo sapiens) (UniProt Q07343); assay: qHTS Assay for Inhibitors of PDE-IV (AID 607; active = well fitted activation curve with a large enough effect in the main read-out, with a control signal flat, not every such curve was filed as active; note: % of control where 0% means no effect)
Procedure, shortened: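 Live HEK293 cells with a modified cyclic nucleotide-gated (CNG) channel report intracellular cAMP via membrane-potential dye fluorescence (ex 535/em 590 nm). Endogenous PDE-IV was targeted. Compounds were tested at up to 22.9 uM final; RO 20-1724 100 uM served as control.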

[9] = qHTS Assay for Lipid Storage Modulators (AID 1519; calls by dose curve); conditions: Drosophila S3 cells, BODIPY lipid droplet/cell ratio, laser cytometry, cells loaded with oleic acid; for activity change, negative = inhibition: at 25.7 µM (top of the series)
Procedure, shortened: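 Cells seeded at 5,000 per well were treated with compounds over a concentration series and loaded with oleic acid (400 uM, as added). Lipid droplet fluorescence (488 nm excitation, 500-530 nm channel) was read by laser-scanning cytometry and normalized to 20 uM Triacsin C.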

[10] = target: Ubiquitin carboxyl-terminal hydrolase 1 (Homo sapiens) (UniProt O94782); assay: Inhibitors of USP1/UAF1: Pilot qHTS (AID 504865; active = well fitted curve in the direction sought with a large enough effect; an effect the other way counts as inactive or inconclusive;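 note: rhodamine fluorescence freed from ubiquitin-rhodamine substrate followed over time; top concentration of the series differs between compounds; % is set by controls: 0 for no effect and ±100 for the full control effect; nearly all actives have a fitted effect of over 35% in size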)
Procedure, shortened: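 1nM USP1/UAF1 + cpd, 15 min RT; start w/ Ub-Rho 150nM final; kinetic FL 480/540 nm, 6 reads q60 s. Buffer 50mM HEPES pH 7.8, 0.5mM EDTA, 1mM TCEP, 0.01% Tween-20, 0.1 mg/ml BSA.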

[11] = target: Cytochrome P450 3A4 (Homo sapiens) (UniProt P08684); assay: qHTS Assay for Activators of Cytochrome P450 3A4 (AID 885; active = well fitted curve in the direction sought with a large enough effect; an effect the other way counts as inactive or inconclusive; note: nearly all actives have a fitted effect of over 65% in size)
Procedure, shortened: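 Using 20nM recombinant human CYP3A4 in potassium phosphate (200mM), substrate Luciferin-PPXE at 25uM, luminescent luciferin detection followed a 60-min RT NADPH reaction; data scaled to 57 uM ketoconazole.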

[12] = target: Cytochrome P450 2D6 (Homo sapiens) (UniProt P10635); assay: qHTS Assay for Inhibitors and Substrates of Cytochrome P450 2D6 (AID 891; active = well fitted curve in the direction sought with a large enough effect; an effect the other way counts as inactive or inconclusive; note: nearly all actives have a fitted effect of over 60% in size; note: potency is the fitted concentration of half-maximal effect)
Procedure, shortened: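 Luminescent read-out of luciferin formed by 5 nM human CYP2D6 demethylating 30 uM Luciferin-ME EGE (Km level) over 60 min at room temperature after NADPH regeneration addition. Data normalized to full inhibition by 1.43 uM quinidine.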

[13] = target: Cytochrome P450 3A4 (Homo sapiens) (UniProt P08684); assay: qHTS Assay for Inhibitors and Substrates of Cytochrome P450 3A4 (AID 884; active = well fitted curve in the direction sought with a large enough effect; an effect the other way counts as inactive or inconclusive; note: potency is the fitted concentration of half-maximal effect; nearly all actives have a fitted effect of over 50% in size)
Procedure, shortened: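 Luminescent readout of luciferin produced by CYP3A4 (20 nM) dealkylation of Luciferin-PPXE, 25 uM (its KM). NADPH-driven reaction ran 60 min at RT after 10 min compound preincubation; data scaled to 57 uM ketoconazole as 100% inhibition.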

[14] = measured here: cell count channel max response
[15] = measured here: lipid channel max response

Sequence of 3',5'-cyclic-AMP phosphodiesterase 4B (Homo sapiens) (Q07343 whole entry, looked up): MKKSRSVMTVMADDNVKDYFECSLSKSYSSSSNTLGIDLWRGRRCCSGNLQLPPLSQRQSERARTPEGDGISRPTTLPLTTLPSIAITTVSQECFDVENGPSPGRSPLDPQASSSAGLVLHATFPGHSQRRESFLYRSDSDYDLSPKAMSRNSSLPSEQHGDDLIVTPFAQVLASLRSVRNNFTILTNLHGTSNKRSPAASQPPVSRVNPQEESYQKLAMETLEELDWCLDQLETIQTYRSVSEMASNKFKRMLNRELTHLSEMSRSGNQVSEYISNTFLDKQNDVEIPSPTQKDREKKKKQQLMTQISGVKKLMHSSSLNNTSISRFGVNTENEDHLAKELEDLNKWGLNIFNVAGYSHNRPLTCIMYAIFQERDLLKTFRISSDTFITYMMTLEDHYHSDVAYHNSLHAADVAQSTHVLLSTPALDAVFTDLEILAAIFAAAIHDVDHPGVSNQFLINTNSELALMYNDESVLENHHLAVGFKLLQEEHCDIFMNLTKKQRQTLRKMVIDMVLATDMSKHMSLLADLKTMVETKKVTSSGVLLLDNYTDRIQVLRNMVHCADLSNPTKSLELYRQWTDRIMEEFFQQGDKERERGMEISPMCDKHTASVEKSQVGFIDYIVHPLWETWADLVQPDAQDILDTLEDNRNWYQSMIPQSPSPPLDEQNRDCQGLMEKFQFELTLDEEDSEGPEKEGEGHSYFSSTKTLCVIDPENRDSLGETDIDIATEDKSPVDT
Sequence of Cytochrome P450 3A4 (Homo sapiens) (P08684 whole entry, looked up): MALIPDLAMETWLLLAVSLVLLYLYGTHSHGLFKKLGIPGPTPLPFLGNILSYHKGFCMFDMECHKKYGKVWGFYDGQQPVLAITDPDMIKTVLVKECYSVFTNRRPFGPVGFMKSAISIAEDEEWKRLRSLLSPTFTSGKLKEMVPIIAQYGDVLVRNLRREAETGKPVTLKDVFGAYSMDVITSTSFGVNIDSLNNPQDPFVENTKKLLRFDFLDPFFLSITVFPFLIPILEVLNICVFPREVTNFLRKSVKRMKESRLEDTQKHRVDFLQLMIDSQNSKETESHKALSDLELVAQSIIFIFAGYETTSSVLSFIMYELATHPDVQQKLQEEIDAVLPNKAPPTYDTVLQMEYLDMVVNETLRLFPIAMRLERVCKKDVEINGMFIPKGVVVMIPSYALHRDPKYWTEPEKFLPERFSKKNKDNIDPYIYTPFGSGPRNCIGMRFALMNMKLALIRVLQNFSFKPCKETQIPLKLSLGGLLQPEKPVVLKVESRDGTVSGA
Sequence of Ubiquitin carboxyl-terminal hydrolase 1 (Homo sapiens) (O94782 whole entry, looked up): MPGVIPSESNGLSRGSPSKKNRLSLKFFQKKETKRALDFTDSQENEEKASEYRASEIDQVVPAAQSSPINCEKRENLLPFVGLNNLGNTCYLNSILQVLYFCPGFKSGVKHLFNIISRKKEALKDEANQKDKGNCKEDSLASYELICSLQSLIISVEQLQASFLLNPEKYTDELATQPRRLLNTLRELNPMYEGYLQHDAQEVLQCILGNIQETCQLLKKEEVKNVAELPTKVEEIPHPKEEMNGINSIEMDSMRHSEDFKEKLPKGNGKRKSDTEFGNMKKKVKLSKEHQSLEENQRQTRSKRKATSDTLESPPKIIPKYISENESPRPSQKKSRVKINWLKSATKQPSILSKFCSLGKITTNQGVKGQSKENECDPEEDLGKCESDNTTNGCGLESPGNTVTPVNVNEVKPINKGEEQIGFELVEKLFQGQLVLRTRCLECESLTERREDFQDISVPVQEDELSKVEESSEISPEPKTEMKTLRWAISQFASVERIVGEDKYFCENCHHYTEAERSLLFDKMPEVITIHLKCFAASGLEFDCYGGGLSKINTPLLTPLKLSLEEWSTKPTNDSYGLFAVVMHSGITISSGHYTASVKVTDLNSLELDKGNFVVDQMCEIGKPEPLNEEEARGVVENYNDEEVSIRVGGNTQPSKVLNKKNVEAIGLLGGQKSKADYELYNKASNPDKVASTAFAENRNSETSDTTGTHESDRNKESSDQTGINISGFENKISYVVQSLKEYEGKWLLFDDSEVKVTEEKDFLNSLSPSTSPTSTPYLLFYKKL
Sequence of Cytochrome P450 1A2 (Homo sapiens) (P05177 whole entry, looked up): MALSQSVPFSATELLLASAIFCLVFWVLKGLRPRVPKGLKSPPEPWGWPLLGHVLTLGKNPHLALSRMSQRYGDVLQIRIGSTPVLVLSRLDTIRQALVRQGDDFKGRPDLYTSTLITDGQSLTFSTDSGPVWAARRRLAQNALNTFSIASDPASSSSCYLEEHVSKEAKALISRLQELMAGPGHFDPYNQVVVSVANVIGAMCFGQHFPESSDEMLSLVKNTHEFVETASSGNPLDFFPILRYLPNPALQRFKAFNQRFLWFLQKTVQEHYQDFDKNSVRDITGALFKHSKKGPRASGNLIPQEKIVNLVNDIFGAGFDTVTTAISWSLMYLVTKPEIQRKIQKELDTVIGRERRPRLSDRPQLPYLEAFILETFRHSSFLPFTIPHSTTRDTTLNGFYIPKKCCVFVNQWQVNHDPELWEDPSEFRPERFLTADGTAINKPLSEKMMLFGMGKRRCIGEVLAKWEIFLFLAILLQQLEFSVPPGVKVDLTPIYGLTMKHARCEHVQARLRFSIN
Sequence of Cytochrome P450 2D6 (Homo sapiens) (P10635 whole entry, looked up): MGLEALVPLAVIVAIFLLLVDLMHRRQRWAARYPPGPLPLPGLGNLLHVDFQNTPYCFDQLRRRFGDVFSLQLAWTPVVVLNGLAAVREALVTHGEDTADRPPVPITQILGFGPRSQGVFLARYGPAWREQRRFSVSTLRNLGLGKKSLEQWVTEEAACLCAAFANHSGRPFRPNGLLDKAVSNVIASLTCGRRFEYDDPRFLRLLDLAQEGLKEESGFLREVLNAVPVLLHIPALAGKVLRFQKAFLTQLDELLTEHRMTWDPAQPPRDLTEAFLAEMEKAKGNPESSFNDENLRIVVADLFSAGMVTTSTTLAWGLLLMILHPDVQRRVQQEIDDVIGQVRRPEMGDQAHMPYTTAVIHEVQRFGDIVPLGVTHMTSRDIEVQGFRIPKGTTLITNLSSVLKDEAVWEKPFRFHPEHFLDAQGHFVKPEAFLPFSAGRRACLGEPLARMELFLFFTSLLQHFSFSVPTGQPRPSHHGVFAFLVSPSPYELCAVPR
Sequence of Glucocorticoid receptor (Homo sapiens) (P04150 whole entry, looked up, the tested form may be a part): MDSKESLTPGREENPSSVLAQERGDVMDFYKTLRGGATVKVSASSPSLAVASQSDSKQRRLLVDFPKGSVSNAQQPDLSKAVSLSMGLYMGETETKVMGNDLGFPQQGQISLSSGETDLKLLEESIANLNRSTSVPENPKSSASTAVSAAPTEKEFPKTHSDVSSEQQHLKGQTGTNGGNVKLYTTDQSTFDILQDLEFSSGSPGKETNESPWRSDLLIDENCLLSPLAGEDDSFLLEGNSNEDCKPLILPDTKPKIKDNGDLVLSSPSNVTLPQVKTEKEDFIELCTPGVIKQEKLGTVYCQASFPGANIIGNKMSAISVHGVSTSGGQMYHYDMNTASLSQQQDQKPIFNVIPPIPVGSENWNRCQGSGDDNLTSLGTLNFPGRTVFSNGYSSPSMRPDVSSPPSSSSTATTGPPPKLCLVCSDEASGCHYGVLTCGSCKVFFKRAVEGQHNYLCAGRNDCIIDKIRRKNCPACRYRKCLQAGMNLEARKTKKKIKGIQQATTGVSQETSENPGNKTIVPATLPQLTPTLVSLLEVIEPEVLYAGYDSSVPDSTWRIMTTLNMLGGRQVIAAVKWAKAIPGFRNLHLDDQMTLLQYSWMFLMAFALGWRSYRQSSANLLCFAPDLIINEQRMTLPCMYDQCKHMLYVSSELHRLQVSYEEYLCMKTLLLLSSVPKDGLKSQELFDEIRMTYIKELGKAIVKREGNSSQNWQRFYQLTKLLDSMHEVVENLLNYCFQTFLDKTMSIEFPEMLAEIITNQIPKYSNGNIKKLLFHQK

SMILES	outcome [1]	Potency [2]	activity change, negative = inhibition [3]	outcome [4]	Potency [5]	Potency [6]	outcome [7]	Potency [8]	activity change, negative = inhibition [9]	max response [9, 14]	max response [9, 15]	Potency [10]	Potency [11]	Potency [12]	Potency [13]
CCN1C[C@]2(C)CC[C@H](O)[C@@]34[C@@H]5CC6[C@@H](OC)C[C@@](O)([C@@H]5[C@@H]6O)[C@H](C[C@@H]23)[C@H]14	inactive	inactive	-2.56% (inactive)	inactive	> 20.6 µM (inactive)	> 20.6 µM (inactive)	inactive	inactive	-2.73% (inactive)	-6.13%	-11.4%				
CO[C@@H](C)[C@](O)(C(=O)OCC1=CCN2CC[C@@H](O)[C@H]12)C(C)C	inactive	inactive		inactive	> 20.6 µM (inactive)	> 20.6 µM (inactive)	inactive	inactive	-0.0062% (inactive)	-11.3%	-10.6%	inactive			
COc1cc2c(c(OC)c1OC)-c1ccc(O)c(=O)cc1[C@H](N)CC2	inactive	inactive	14.9% (inactive)	inactive	> 20.6 µM (inactive)	> 20.6 µM (inactive)		inactive	1.48% (inactive)	-6.02%	-4.27%		inactive		
COc1cc2c(cc1OC)[C@H](C)NCC2	inactive	inactive and 20 µM (active)	4.97% (inactive)	inactive	> 20.6 µM (inactive) and > 46 µM (inactive)	> 20.6 µM (inactive) and > 46 µM (inactive)	inactive	inactive	-2.81% (inactive)	-4.52%	-9.32%	inactive		inactive	
CCN1C[C@@]2(COC)[C@H]3[C@@H](OC)[C@H]4C1[C@@]3([C@H](OC)C[C@@H]2O)[C@H]1C[C@@]2(O)[C@@H](OC(=O)c3ccccc3)[C@@H]1[C@@]4(OC(C)=O)[C@H](O)[C@@H]2OC	inactive	inactive	-22.7% (inactive)	inactive			inactive		-1.64% (inactive)	-0.297%	-0.649%	inactive			
CCN1C[C@@]2(COC)CC[C@H](O)[C@@]34[C@@H]2C[C@@H]([C@@H]13)[C@]1(O)C[C@@H](OC)C2C[C@H]4[C@H]1[C@H]2OC(C)=O	inactive	inactive		inactive	> 20.6 µM (inactive)	> 20.6 µM (inactive)		inactive	2.15% (inactive)	-6.46%	-5.05%	inactive			
CN1CCc2cc3c(cc2[C@@H]1O)OCO3	inactive	inactive	-5.65% (inactive)	inactive	> 20.6 µM (inactive)	> 20.6 µM (inactive)	inactive	inactive	0.396% (inactive)	4.41%	3.98%	inactive		7.94 µM (active)	
CN1Cc2c(ccc3c2OCO3)[C@@H]2[C@@H](O)Cc3cc4c(cc3[C@@H]21)OCO4	inactive	2.51 µM (active) and 794 nM (active)		inactive	> 20.6 µM (inactive) and > 46 µM (inactive)	> 20.6 µM (inactive) and > 46 µM (inactive)		inactive	0.247% (inactive)	0.16%	-1.15%	inactive		199 nM (active) and 79.4 nM (active)	5.01 µM (active)
CNC[C@H](O)c1ccc(O)c(OC)c1	inactive	inactive	3.38% (inactive)	inactive	> 20.6 µM (inactive)	> 20.6 µM (inactive)	inactive	inactive	-0.567% (inactive)	7.01%	8.44%				
CN1[C@@H](C[C@@H](O)c2ccccc2)CCC[C@@H]1C[C@H](O)c1ccccc1	inactive	5.01 µM (active)		inactive	> 20.6 µM (inactive)	> 20.6 µM (inactive)	inactive	inactive	-1.73% (inactive)	3.31%	0.966%			0.631 µM (active)	
O=[N+]([O-])O[C@H]1CO[C@H]2[C@H]1OC[C@@H]2O[N+](=O)[O-]	inactive	inactive	-5.68% (inactive)	inactive	> 20.6 µM (inactive)	> 20.6 µM (inactive)	inactive		-2.81% (inactive)	-2.42%	-3.6%				
CC(C)[C@@]1(NC(=O)[C@@H]2C[C@H]3c4cccc5[nH]cc(c45)C[C@@H]3N(C)C2)O[C@]2(O)[C@H]3CCCN3C(=O)[C@H](Cc3ccccc3)N2C1=O	inactive	inactive	1.85% (inactive)	inactive	> 20.6 µM (inactive)	> 20.6 µM (inactive)		inactive	-1.27% (inactive)	6.35%	5.89%	inactive			
CC[C@H]1CN2CC[C@@H]1C[C@H]2[C@@H](O)c1ccnc2ccc(OC)cc12	inactive	inactive		inactive	> 20.6 µM (inactive)	> 20.6 µM (inactive)	inactive		-3.88% (inactive)	-1.96%	-5.46%			3.16 µM (active)	
C=C[C@H]1CN2CC[C@@H]1C[C@H]2[C@@H](O)c1ccnc2ccccc12	inactive	inactive		inactive	> 20.6 µM (inactive)	> 20.6 µM (inactive)	inactive		-1.72% (inactive) and -4.09% (inactive)	9.79% and -10.1%	6.74% and -12.1%	inactive		3.16 µM (active) and 501 nM (active)	
CN1CCc2cc3c(cc2[C@@H]1[C@@H]1OC(=O)c2c1ccc1c2OCO1)OCO3	inactive	15.8 µM (active)		inactive	> 46 µM (inactive) and > 20.6 µM (inactive)	> 46 µM (inactive) and > 20.6 µM (inactive)	inactive		-1.13% (inactive)	-3.68%	-5.44%			inactive	0.794 µM (active)
